Beta2AR agonist = beta2AR agonists driving receptor internalization, primary screen, cell-based, FAP fluorogen, flow cytometry; Beta-2 adrenergic receptor (Homo sapiens), P07550; Am2.2-beta2AR cells; response, % (no concentration beside the values); 340,000 tested, 0.43% active; AID 504454, 2011;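 active = response above a set limit, near 3 SD of response in nonfluorescent compounds, cut at about 42% in these data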
MEKK2wt PB1 HTS = modulators of MEK5 binding to wildtype MEKK2, primary screen, biochemical, multiplex bead flow cytometry, Alexa488-MEK5. Mitogen-activated protein kinase kinase kinase 2 (Homo sapiens), Q9Y2U5. Alexa488-MEK5 binding to MEKK2 WT; actives lie on both sides. binding response (% of control), % at 10 µM. 290,000 tested, 1.1% active; in the data active = binding response below about 67% or above about 130%
MEKK2 mut-MEK5 = MEK5 binding signal on mutant MEKK2 PB1, primary screen, biochemical, multiplex bead flow cytometry, Alexa488-MEK5. Alexa488-MEK5 binding to MEKK2 mutant. percent response, % at 10 µM. 290,000 tested, 0.35% active. AID 1530, 2009; in the data active = percent response above about 24%, passing the limit was not always enough
GRK2 inh = compounds blocking aptamer binding on GRK2 – biochemical, human GRK2, bead flow cytometry, HTS, primary screen | FAM-aptamer displacement from GRK2 | inhibition of aptamer binding, % at 10 µM | 330,000 tested, 0.59% active;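 active = inhibition of aptamer binding above 40%, roughly 3 SD of noise, on plates passing a quality check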;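 note: median bead fluorescence of bound FAM aptamer so fluorescent compounds give negative values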
Target sequence (P25098 whole entry, looked up): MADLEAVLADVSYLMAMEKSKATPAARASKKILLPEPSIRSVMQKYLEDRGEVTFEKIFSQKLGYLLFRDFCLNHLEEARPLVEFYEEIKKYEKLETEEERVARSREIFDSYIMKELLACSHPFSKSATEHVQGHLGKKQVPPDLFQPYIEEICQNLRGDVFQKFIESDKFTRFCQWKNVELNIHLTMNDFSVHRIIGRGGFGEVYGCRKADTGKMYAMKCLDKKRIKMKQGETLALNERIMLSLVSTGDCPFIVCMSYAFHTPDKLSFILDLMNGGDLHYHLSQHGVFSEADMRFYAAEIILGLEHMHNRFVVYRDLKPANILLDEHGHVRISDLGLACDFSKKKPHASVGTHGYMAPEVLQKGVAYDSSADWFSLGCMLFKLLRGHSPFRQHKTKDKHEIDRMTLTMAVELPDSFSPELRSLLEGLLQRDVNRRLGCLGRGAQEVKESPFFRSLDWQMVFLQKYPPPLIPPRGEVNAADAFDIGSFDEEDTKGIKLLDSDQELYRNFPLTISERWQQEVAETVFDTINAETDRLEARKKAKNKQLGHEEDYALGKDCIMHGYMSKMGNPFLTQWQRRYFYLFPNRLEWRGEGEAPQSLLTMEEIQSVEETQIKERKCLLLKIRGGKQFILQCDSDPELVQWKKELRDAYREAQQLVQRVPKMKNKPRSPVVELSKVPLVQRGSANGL
MEKK3 PB1 HTS = modulators of MEKK3-MEK5 PB1 binding, primary screen, biochemical, wildtype MEKK3, multiplex bead flow cytometry, Alexa488-MEK5 | Mitogen-activated protein kinase kinase kinase 3 (Homo sapiens), Q99759 | AID 1529, 2009 | bead-based flow cytometry, Alexa488-MEK5 binding to MEKK3; actives lie on both sides; 0 = blocked by unlabeled MEK5, 100 = vehicle | binding response (% of control), % at 10 µM | 290,000 tested, 1.4% active;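 active = binding response more than 3 SD above or below the average of its plate-row segment, actives on both sides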;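 note: Alexa488 bead fluorescence after subtracting the streptavidin-only scavenger bead signal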
MEKK2wt confirm = modulators of MEK5 binding to wildtype MEKK2, confirmation, biochemical, single concentration, multiplex bead flow cytometry; shares compounds with MEKK3 PB1 HTS; Alexa488-MEK5 binding to MEKK2 WT; actives lie on both sides; binding response (% of control), % at 10 µM; 5,900 tested, 2.4% active; AID 1892, 2009; in the data active = binding response below about 16% or above about 210%; inactive = in between
MEKK2mut-MEK5 = mutant MEKK2 PB1-MEK5 binding signal retest – biochemical, single concentration, multiplex bead flow cytometry, confirmation | shares compounds with MEKK3 PB1 HTS | Alexa488-MEK5 binding to MEKK2 mutant | percent response, % at 10 µM | 5,900 tested, 2% active; in the data active = percent response mostly above about 71%, no sharp cut-off; inactive = mostly below about 38%;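 note: higher means compound restores mutant binding toward wildtype level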
MEKK3-MEK5 inh = MEKK3 wild-type PB1 binding to MEK5, inhibitors, confirmation, biochemical, bead multiplex flow cytometry, single concentration, wildtype. shares compounds with MEKK3 PB1 HTS. Alexa488-MEK5 binding to MEKK3; active compounds read low. binding response (% of control), % at 10 µM. 5,900 tested, 1.8% active. AID 1894, 2009;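 active = binding response below 72% of control, or above a set upper limit, though filed actives all read lower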;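 note: lower values mean stronger disruption of MEK5 binding to MEKK3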
Each line names hits and unclear results; the compound was inactive in the other large screens (follow-up assays come after a bar, where shown); [ ] = another dose, or the depositor's remark. Hits are enriched below; roughly 2.9% of the tested compounds scored in any of these assays.

O=C(Cc1ccc2cccnc2c1)c1ccc(O)cc1O	MEKK2wt PB1 HTS -1.0[inhibitor], MEKK3 PB1 HTS 2.0[inhibitor] | MEKK2wt confirm inactive | MEKK2mut-MEK5 inactive | MEKK3-MEK5 inh inactive
CN1CCN(CCCNC(=O)c2cc3c(-c4ccc(Cl)cc4)nn(C)c3s2)CC1	MEKK2wt PB1 HTS 180.0 | MEKK2wt confirm inactive | MEKK2mut-MEK5 inactive | MEKK3-MEK5 inh inactive
CCC(=O)N[C@@H]1CC(C(C)(C)NC(=O)CC)CC=C1C (some centres not stated)	MEKK2wt PB1 HTS 1.0[inhibitor], MEKK3 PB1 HTS 2.0[inhibitor] | MEKK2wt confirm inactive | MEKK2mut-MEK5 inactive | MEKK3-MEK5 inh inactive
Cc1cc2c(cc1S(=O)(=O)NCc1ccccc1)OCC(=O)N2	none
Cc1cc(C)c2nc(NCCCNC(=S)NCCCN(C)C)c(C#N)cc2c1	Beta2AR agonist 43, MEKK2wt PB1 HTS 164 | MEKK2wt confirm inactive | MEKK2mut-MEK5 inactive | MEKK3-MEK5 inh inactive
Cc1c(Cl)cccc1NC(=O)COc1ccc(S(=O)(=O)N2CCOCC2)cc1	none
CSc1nc2c(c(=O)[nH]1)C(c1ccccc1)C1=C(CC(C)(C)CC1=O)N2 (configuration not stated)	MEKK3 PB1 HTS 131 | MEKK2wt confirm inactive | MEKK2mut-MEK5 inactive | MEKK3-MEK5 inh inactive
C[C@H](CO)N1C[C@H](C)[C@@H](CN(C)S(=O)(=O)c2cn(C)cn2)Oc2ccc(NC(=O)NC3CCCCC3)cc2C1=O	none (no result: MEKK2wt PB1 HTS, MEKK2 mut-MEK5, MEKK3 PB1 HTS)
CC1CCCCN1C(=O)COc1ccccc1F (configuration not stated)	MEKK3 PB1 HTS 135.0 | MEKK2wt confirm inactive | MEKK2mut-MEK5 inactive | MEKK3-MEK5 inh inactive
CN1CCN(c2ccc(S(=O)(=O)N3CCOCC3)cc2NC(=O)CSCc2ccccc2)CC1	none (no result: MEKK2wt PB1 HTS, MEKK2 mut-MEK5, MEKK3 PB1 HTS)
Cc1ccc(C(c2cc(Br)ccc2O)N2CCSCC2)cc1 (configuration not stated)	none (no result: MEKK2wt PB1 HTS, MEKK2 mut-MEK5, MEKK3 PB1 HTS)
COc1nccnc1NS(=O)(=O)c1ccc(NC(=S)NC(=O)c2ccc(F)c(F)c2)cc1	MEKK3 PB1 HTS 154.0 | MEKK2wt confirm inactive | MEKK2mut-MEK5 inactive | MEKK3-MEK5 inh inactive
CCN1CCN(c2cc(C)c3cc(NC(=O)Cc4ccc(OC)c(OC)c4)ccc3n2)CC1	MEKK2 mut-MEK5 26 | MEKK2wt confirm inactive | MEKK2mut-MEK5 inactive | MEKK3-MEK5 inh inactive
COc1ccc(Cl)cc1C(=O)NNC(=O)c1nn(C)c(=O)c2ccccc12	none (no result: MEKK2wt PB1 HTS, MEKK2 mut-MEK5, MEKK3 PB1 HTS)
Cc1cc(C)c(-c2cc(C(=O)Nc3cc(C)ccc3C)[nH]n2)c(O)c1	none
O=C(CCl)N(c1ccccc1)c1c[nH]c2ccccc12	none
Cc1ccc(C(=O)c2nc3c(n2O)CCCC3)cc1	none
CC(C)CN(C(=O)COC(=O)C12CC3CC(CC(O)(C3)C1)C2)C1CCS(=O)(=O)C1 (configuration not stated)	MEKK2wt PB1 HTS 0.0[inhibitor], MEKK3 PB1 HTS 0.0[inhibitor] | MEKK2wt confirm inactive | MEKK2mut-MEK5 inactive | MEKK3-MEK5 inh inactive
COC(=O)c1ccc(CN(c2ccccn2)S(=O)(=O)c2ccccc2)cc1	MEKK3 PB1 HTS 132.0 | MEKK2wt confirm inactive | MEKK2mut-MEK5 inactive | MEKK3-MEK5 inh inactive
CC(=O)C(Cc1ccccc1)NC(=O)CN(C)Cc1ccccc1Cl (configuration not stated)	none
O=C(O)CCN1C(=O)/C(=C/c2ccc(-c3nc4ccccc4s3)o2)SC1=S	none (no result: MEKK2wt PB1 HTS, MEKK2 mut-MEK5, MEKK3 PB1 HTS)
O=C(Nc1cccc(S(=O)(=O)NC2=NCCCCC2)c1)c1ccc(Cl)cc1	none (no result: MEKK2wt PB1 HTS, MEKK2 mut-MEK5, GRK2 inh, MEKK3 PB1 HTS)
Cc1noc(NC(=O)c2cccc(Cl)c2Cl)c1C#N	MEKK3 PB1 HTS 73.0[inhibitor] | MEKK2wt confirm inactive | MEKK2mut-MEK5 inactive | MEKK3-MEK5 inh inactive
CCOc1ccccc1N1CC(C(=O)Nc2cc(S(C)(=O)=O)ccc2Cl)CC1=O (configuration not stated)	none (no result: MEKK2wt PB1 HTS, MEKK2 mut-MEK5, MEKK3 PB1 HTS)
Cc1cc(-c2n[nH]c(=S)n2/N=C/c2sccc2C)n[nH]1	MEKK3 PB1 HTS 148.0 | MEKK2wt confirm inactive | MEKK2mut-MEK5 inactive | MEKK3-MEK5 inh inactive
Cc1nnc(SCC(N)=O)n1CCc1ccccc1	MEKK3 PB1 HTS 136.0 | MEKK2wt confirm inactive | MEKK2mut-MEK5 inactive | MEKK3-MEK5 inh inactive
COc1ccc(OC)c2c1C(=O)c1ccccc1C2=O	none (no result: Beta2AR agonist)
COc1ccc2c(C)cc(SCC#N)nc2c1	MEKK2wt PB1 HTS 58.0[inhibitor], MEKK2 mut-MEK5 38.0 | MEKK2wt confirm inactive | MEKK2mut-MEK5 inactive | MEKK3-MEK5 inh inactive
O=C(Nc1ccc(Oc2ncnc3cc(Cl)ccc23)nc1)c1ccc(F)cc1	none (no result: Beta2AR agonist)
C#CCOCCOCCOCCNc1nc(N2CCN(C(=O)[C@H]([C@@H](C)CC)n3cc([C@@H](N)Cc4ccc(O)cc4)nn3)CC2)nc(N2CCN(C(=O)[C@H](Cc3cc4ccccc4[nH]3)n3cc([C@@H](N)C(C)CC)nn3)CC2)n1 (some centres not stated)	MEKK2wt PB1 HTS 237, MEKK2 mut-MEK5 91 (no result: Beta2AR agonist) | MEKK2wt confirm 216 | MEKK2mut-MEK5 inactive | MEKK3-MEK5 inh inactive
COc1cccc(Nc2nc3ccccc3n3nnnc23)c1	MEKK2wt PB1 HTS 3.0[inhibitor], MEKK3 PB1 HTS 2.0[inhibitor] | MEKK2wt confirm inactive | MEKK2mut-MEK5 inactive | MEKK3-MEK5 inh inactive
COc1ccccc1NC(=O)C1=C(C)NC(SCC(=O)Nc2ccc(C(=O)O)cc2)=C(C#N)C1c1cccs1 (configuration not stated)	none
O=C(Cn1cc[n+](CC(=O)c2ccc(Cl)cc2Cl)c1)c1ccc(Cl)cc1Cl	MEKK2wt PB1 HTS 174.0 | MEKK2wt confirm inactive | MEKK2mut-MEK5 inactive | MEKK3-MEK5 inh inactive
COc1ccc(-c2cc(C(=O)NN)[nH]n2)cc1	none
CSCCC(NC(=O)c1ccccc1)C(=O)NCCCSc1ccccc1 (configuration not stated)	none (no result: MEKK2wt PB1 HTS, MEKK2 mut-MEK5, MEKK3 PB1 HTS)
CCC12CC3CC(C1)CC(C(=O)NNC(N)=O)(C3)C2	MEKK3 PB1 HTS 128 | MEKK2wt confirm inactive | MEKK2mut-MEK5 inactive | MEKK3-MEK5 inh inactive
Cc1cccc(NC(=O)c2cc(Cl)ccc2[N+](=O)[O-])c1	MEKK3 PB1 HTS 147.0 | MEKK2wt confirm inactive | MEKK2mut-MEK5 inactive | MEKK3-MEK5 inh inactive
Clc1ccc(C2=NCCN2)cc1	none
O=S(=O)(NCc1ccco1)c1cccc(S(=O)(=O)N2CCOCC2)c1	MEKK2wt PB1 HTS 2.0[inhibitor], MEKK3 PB1 HTS 2.0[inhibitor] | MEKK2wt confirm inactive | MEKK2mut-MEK5 inactive | MEKK3-MEK5 inh inactive
Cc1ccc(S(=O)(=O)c2cccc(S(=O)(=O)N3CCOCC3)c2)cc1S(=O)(=O)N1CCOCC1	MEKK2wt PB1 HTS 2.0[inhibitor], MEKK3 PB1 HTS 2.0[inhibitor] | MEKK2wt confirm inactive | MEKK2mut-MEK5 inactive | MEKK3-MEK5 inh inactive
Cc1cccc(NC(=O)c2cc[n+]([O-])cc2)c1C	none
